# Screening data (PubChem BioAssay)
# PAX8 reporter: inhibitors of PAX8 transcriptional activity in RMG-I cells; RMG-I TPO-luciferase reporter, SteadyGlo, 24 h; inhibition, % at 12.6 µM; 1.2% of 360,000 active;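 active = mean replicate inhibition at least 60% with every replicate also reaching 60%; inconclusive = only one of the two criteria is met; inactive = mean below 60% and not all replicates reaching 60%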;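 note: luciferase light reporting Pax8 driven TPO promoter activity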
# HIF-2a block: blocks HIF-2a reporter activity | 786-0 RCC cells HIF-2a reporter, luciferase luminescence, overnight | AID 624352 | 0.72% of 360,000 active | inhibition, % at 18.8 µM;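 active = inhibition of the luminescence signal of 40% or more relative to plate controls, in a single-dose primary screen at 18.75 µM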
# EWS-Fli inh: EWS/Fli transcriptional activity inhibition. 0.67% of 350,000 active. inhibition, % at 12.6 µM. AID 651661. A673 NR0B1-luciferase reporter, viability-normalised;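 active = mean inhibition of at least 50% after viability correction, with every replicate also passing that limit; inconclusive = mean reaches 50% but only one of two replicates passes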;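 note: firefly luciferase signal divided by Alamar Blue viability fluorescence both relative to DMSO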
# CF NFkB inh: inhibitors of cystic fibrosis induced NF-kB; 0.86% of 360,000 active; inhibition, % at 5 µM; KKLEB NF-kB-GFP reporter, PAF-induced, GFP fluorescence overnight;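 active = at least 50% inhibition at 5 µM, scaled per plate between neutral and stimulator controls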;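 note: PAF is a Pseudomonas aeruginosa culture filtrate used as stimulus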
# KKLEB tox: counter-screen for CF NF-kB inhibitors: cytotoxicity | KKLEB CF airway cells viability, ATPlite luminescence, overnight; hits give low values; cells stimulated with P. aeruginosa culture filtrate | activity change (cytotoxicity), % at 5 µM | 0.36% of 360,000 active;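 active = corrected activity change at or below -50% at 5 µM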
# CF NFkB inh conf: confirmation of cystic fibrosis induced NF-kB inhibitors. shares compounds with CF NFkB inh. KKLEB CF airway cells, PAF-induced NF-kB-GFP fluorescence, overnight. inhibition, % at 5 µM. 64% of 1,300 active; in the data active = inhibition above about 40%;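 note: stimulus PAF is a Pseudomonas aeruginosa filtrate and not platelet activating factor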
# A number is an active result; i = inactive; ? = inconclusive; nt = no result shown. An excerpt weighted towards active compounds, which were near 2.1% of everything screened.
SMILES,PAX8 reporter,HIF-2a block,EWS-Fli inh,CF NFkB inh,KKLEB tox,others
CCCCCC(=O)N[C@@H](c1ccccc1)[C@@H](O)C(=O)O[C@H]1C[C@@]2(O)[C@@H](OC(=O)c3ccccc3)C3[C@](C)(C(=O)[C@H](O)C(=C1C)C2(C)C)[C@@H](OC1OCC(O)C(O)C1O)C[C@H]1OC[C@@]31OC(C)=O (stereo partly specified),nt,i,i,i,i,
CCN(CC)C(=O)c1ccc(NC(=O)CCCSc2ccccc2)cc1,i,i,i,i,i,
CC1OC(OC2C(O)CC(OC3C(O)CC(OC4CCC5(C)C(CCC6C5CCC5(C)C(C7=CC(=O)OC7)C(O)CC65O)C4)OC3C)OC2C)CC(O)C1O (stereo unspecified),i,72,i,70,-54,
COc1ccc(-n2nnnc2C(c2cccc(OC)c2OC)N2CCC(n3c(=O)[nH]c4ccccc43)CC2)cc1 (stereo unspecified),i,i,i,84.1,i,CF NFkB inh conf=41.1
N#Cc1cccc(-c2ccc([C@H]3[C@@H](CO)N4CCCCN(C(=O)Cc5ccccc5)C[C@@H]34)cc2)c1,i,nt,i,nt,nt,
O=c1[nH]c2cc(Cl)ccc2n1C1CCN(Cc2ccc(-c3nc4ccccc4nc3-c3ccccc3)cc2)CC1,i,nt,i,nt,nt,
O=C(O)[C@@H]1[C@@H](CO)[C@@H]2Cn3c(ccc(-c4ccc(F)cc4)c3=O)[C@H]1N2CC1CCCCC1,i,nt,i,nt,nt,
C=CC1CN2CCC1C[C@@H]2CO (stereo partly specified),i,nt,i,nt,nt,
COc1ccc(-n2nnnc2C(C2CC2)N2CCC(n3c(=O)[nH]c4ccccc43)CC2)cc1 (stereo unspecified),i,i,i,i,i,
CC/C=C/CC(=O)N[C@@H](c1ccccc1)[C@@H](O)C(=O)O[C@H]1C[C@@]2(O)[C@@H](OC(=O)c3ccccc3)C3[C@](C)(C(=O)[C@H](OC(C)=O)C(=C1C)C2(C)C)[C@@H](O)C[C@H]1OC[C@@]31OC(C)=O (stereo partly specified),nt,i,i,i,i,
COC(=O)C1=C(c2ccc(F)cc2OCc2ccccc2)C[C@@H]2CC[C@H]1N2C(=O)NCc1ccc(C(F)(F)F)cc1,88,i,i,i,i,
COC(=O)[C@@H]1[C@@H](CO)[C@@H]2Cn3c(ccc(-c4cccnc4)c3=O)[C@H]1N2CCc1ccccc1,i,nt,i,nt,nt,
CCCNC(=O)N1[C@@H]2Cn3c(ccc(-c4ccccc4OC)c3=O)[C@H]1[C@@H](C(=O)O)[C@@H]2CO,i,nt,i,nt,nt,
CC(C)(C)c1cc(C=C(C#N)C#N)cc(C(C)(C)C)c1O,108.5,i,i,i,i,
O=C1C=C(N2CC2)c2ccccc2C1=O,i,i,i,60.2,i,
COc1ccc2c(c1)/C(=C/c1cnc[nH]1)C(=O)N2,79,i,i,54,i,
CC(C)CC(NC(=O)CCCNC(=O)CCC(=O)OC1O[C@H]2OC3(C)CC[C@H]4[C@H](C)CCC(C1C)C24OO3)C(=O)O (stereo partly specified),74,i,i,i,i,
CCCN1[C@@H]2Cn3c(cccc3=O)[C@H]1[C@@H](C(=O)N(C)C)[C@@H]2CO,nt,nt,i,nt,nt,
O=C1NCN(c2ccccc2)C12CCN(C(c1cccc3ccccc13)c1nnnn1Cc1ccccc1)CC2 (stereo unspecified),i,i,i,i,i,
CSCCC(c1nnnn1-c1ccc2c(c1)OCCO2)N1CCC(n2c(=O)[nH]c3ccccc32)CC1 (stereo unspecified),93,i,i,86,-84,
O=c1[nH]c2ccccc2n1C1CCN(C(c2cccc3ccccc23)c2nnnn2Cc2ccccc2)CC1 (stereo unspecified),73.3,i,i,85.9,i,CF NFkB inh conf=104.8
COc1cccc(C(c2nnnn2-c2ccc3c(c2)OCCO3)N2CCC(n3c(=O)[nH]c4ccccc43)CC2)c1OC (stereo unspecified),93,i,i,85,-90,
CC1=CC(O)C(O)C2(C)C1CC1OC(=O)C(O)C3C(C)C(O)C4(O)OCC13C42 (stereo unspecified),nt,i,nt,i,i,
COc1ccc(-n2nnnc2C(c2cccs2)N2CCC(n3c(=O)[nH]c4ccccc43)CC2)cc1 (stereo unspecified),70.8,i,i,79.2,i,CF NFkB inh conf=96.8
Cc1ccccc1-n1c(O)c(/C=C2/C(c3ccccc3)=Nc3ccccc32)c(=O)[nH]c1=O,i,64,i,i,i,
SMILES,PAX8 reporter,HIF-2a block,EWS-Fli inh,CF NFkB inh,KKLEB tox,others
O=C(Cc1ccccn1)N1CCCCN2[C@H](CO)[C@H](c3ccc(Br)cc3)[C@@H]2C1,i,nt,i,nt,nt,
O=C(Cc1cccnc1)N1CCCCN2[C@H](CO)[C@H](c3ccc(/C=C/c4ccccc4)cc3)[C@@H]2C1,i,nt,i,nt,nt,
CC(C)(O)/C=C/C(=O)[C@](C)(O)C1[C@H](O)C[C@@]2(C)C3CC=C4C(C[C@H](O)[C@@H](O)C4(C)C)[C@]3(C)C(=O)C[C@]12C (stereo partly specified),nt,i,nt,71,-75,
O=c1[nH]c2ccccc2n1C1CCN(C(c2cc3ccccc3o2)c2nnnn2Cc2ccccc2)CC1 (stereo unspecified),108,i,i,82,-96,
COc1cc2c(c(OC)c1OC)-c1ccc(O)cc1[C@@H](NC(C)=O)CC2,90,i,51,i,i,
CCN(CC)C(=O)COc1cc(C)cc2oc(=O)c3c(c12)CCCC3,82,i,i,i,i,
CC(=O)O[C@@]12CO[C@@H]1C[C@@H](O)[C@@]1(C)C(=O)[C@H](O)C3=C(C)[C@@H](OC(=O)[C@H](O)[C@@H](NC(=O)c4ccccc4)c4ccccc4)C[C@@](O)([C@@H](OC(=O)c4ccccc4)C12)C3(C)C (stereo partly specified),nt,i,55.1,i,i,
CC=Cc1ccc2n(c1=O)C[C@@H]1[C@@H](CO)[C@H](C(=O)OC)[C@H]2N1CC1CCCC1 (mixture of isomers),nt,nt,i,nt,nt,
O=C(Cc1ccccc1)N1CCCCN2[C@H](CO)[C@H](c3ccc(-c4ccccc4)cc3)[C@H]2C1,i,nt,nt,nt,nt,
COc1ccc(-n2nnnc2C(c2ccnc3ccccc23)N2CCC(n3c(=O)[nH]c4ccccc43)CC2)cc1 (stereo unspecified),i,i,i,i,i,
CCCN1CCc2cc(O)cc3c2[C@H]1Cc1ccc(O)c(O)c1-3,i,i,i,i,i,
NC(=O)c1ccc(N)nc1,i,i,i,77.8,-90.6,
O=C1CNC[C@@H]2[C@H](c3ccc(Br)cc3)[C@H](CO)N12,i,nt,i,nt,nt,
Cc1ccc(N2C(=O)NC(=O)/C(=C/c3ccoc3)C2=O)cc1,i,i,i,i,i,
CCOc1ccc(N2C(=O)/C(=C/c3ccco3)C(=O)NC2=S)cc1,nt,i,nt,i,i,
COc1ccc(-n2nnnc2C(c2ccccc2)N2CCC(n3c(=O)[nH]c4ccccc43)CC2)cc1 (stereo unspecified),78,i,i,81,-70,
COC(=O)C[C@]1(C(=O)OC)CN(C#N)N(c2ccc(Cl)cc2)C12c1ccccc1-c1ccccc12,109,85,nt,88,-96,
N#CC(C#N)=Cc1ccc(O)c(O)c1,i,i,i,i,i,
